A short description of test [1]: inhibitors of TNFa-induced NFkB p65 translocation, primary screen, imaging, HUVEC, MLSMR starter and 10KST1 sets (AID 438;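 active means inhibition above 20% together with a positive visual image hit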;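 further: compound added about 3h40 before a 20 min TNFalpha stimulation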;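 on inhibition: signal is the nuclear over cytoplasmic p65 intensity ratio per well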). The settings on record: HUVEC TNFa-induced p65 nuclear translocation; cell count: measured here: nuclei count (cytotoxicity indicator), at 2.08 µM; inhibition: at 2 µM, stronger effect = higher value, 0% TNFa-plus-vehicle, 100% no-TNFa wells.
Test [2] is described as follows: inhibitors of mutant huntingtin aggregation, primary screen, imaging, exon1htt(103Q)mCFP cells, high-content imaging (AID 483;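 active means visual image review flags a hit and inhibition of aggregation exceeds 20%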;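 further: compound exposure lasted 3 days before fixation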;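 on nuclei count: percent of the per-plate median nuclei count of sample wells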). The settings on record: exon1htt(103Q)mCFP cell line, aggregate imaging, at 2 µM; inhibition of aggregation: stronger effect = higher value; nuclei count: measured here: cell count, toxicity.
A short description of test [3]: inhibitors of E-selectin induction by TNFa, primary screen, imaging, HUVEC, immunofluorescence, MLSMR starter and 10KST1 sets (AID 487;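 active means visually confirmed hit in the image check and inhibition above 20%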;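 on inhibition: signal is fraction of cell area covered by stained E-selectin grains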;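 on nuclei count: 100% = median nuclei count of all wells on the same plate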). As to conditions: HUVEC TNFalpha-induced E-selectin immunofluorescence imaging, at 2 µM; inhibition: stronger effect = higher value; nuclei count: measured here: cell number, toxicity.
Test [4] addresses Voltage-gated potassium channel subunit beta-2 (Rattus norvegicus) (UniProt P62483). In words: KvBeta enzyme negative modulators, primary screen, biochemical, NADPH fluorescence (AID 622;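 active means fluorescence slope higher than the sample average by over 3 SD, cut at about -0.22 in these data, passing the limit was not always enough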;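 further: slope of raw intensity against log time taken from 70 to 1610 s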). The settings on record: recombinant KvBeta, 4-cyanobenzaldehyde reduction, at 10 µM, stronger effect = higher value.
The target is the same in test [5]. The test can be described thus: KvBeta positive modulators, primary screen, biochemical, NADPH fluorescence (AID 623;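 active means NADPH fluorescence slope more negative than the mean of all samples by about 3 SD, 99.7% confidence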;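 further: fluorescence intensity change per second fitted from 20 to 320 s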). The settings on record: Recombinant KvBeta, NADPH fluorescence decrease slope, 10 min; at 10 µM; stronger effect = lower value.
Test [6] concerns the target Alpha-2C adrenergic receptor (Homo sapiens) (UniProt P18825). The test can be described thus: modulators of alpha2C/GIRK thallium flux, primary screen, cell-based, HEK293 alpha2C/GIRK1/2 (AID 624;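 active means fluorescence slope after compound addition differing from the mean of all screened samples at 99.7% confidence, in either direction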;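 further: slope of fluorescence ratio to pre-addition baseline per second over 15 to 24 s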). The settings on record: thallium flux BTC fluorescence, at 10 µM, actives lie on both sides.
Test [7] in a line: inhibitors of Sendai virus-induced IRF3 signaling, primary screen, TLR/RLR signaling modifier project, cell-based, Sendai virus stimulus, luciferase, 10K MLSCN set (AID 602276).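 Further: firefly luciferase from ISG56 promoter only with Renilla not read in this screen; 0% = Sendai virus plus DMSO and 100% = medium plus DMSO without virus.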 The settings on record: HEK293 RL24 IRF3 luciferase reporter, at 10 µM, stronger effect = higher value.
A short description of test [8]: inhibitors of poly I:C-induced TLR3 signaling, primary screen, cell-based, poly I:C stimulus, luciferase, 10K MLSCN set (AID 602277;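 active means inhibition of the reporter signal at or above 50%; inactive means inhibition below 50%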). As to conditions: HEK293-TLR3 RL24 IRF3 luciferase reporter, at 10 µM, stronger effect = higher value. In general terms: Reporter assays use an easily measured gene product as a stand-in for the process of interest.

The text below walks through data of PubChem BioAssay.

Active and inactive are the calls of the source.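 How the source made its calls, unless noted: active means inhibition at or above 50% at 10 µM; inactive means inhibition below 50%.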

Chain of Voltage-gated potassium channel subunit beta-2 (Rattus norvegicus) (P62483 whole entry, looked up): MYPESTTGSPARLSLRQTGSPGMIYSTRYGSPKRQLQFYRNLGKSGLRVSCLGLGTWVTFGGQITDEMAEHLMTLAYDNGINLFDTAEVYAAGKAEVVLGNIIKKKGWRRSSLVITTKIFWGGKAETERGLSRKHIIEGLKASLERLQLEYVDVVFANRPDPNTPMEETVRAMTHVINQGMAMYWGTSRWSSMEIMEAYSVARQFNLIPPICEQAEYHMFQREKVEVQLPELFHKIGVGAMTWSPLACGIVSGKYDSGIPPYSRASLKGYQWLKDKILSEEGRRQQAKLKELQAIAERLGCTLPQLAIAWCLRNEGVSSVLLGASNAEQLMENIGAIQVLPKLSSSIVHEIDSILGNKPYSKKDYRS
Chain of Alpha-2C adrenergic receptor (Homo sapiens) (P18825 whole entry, looked up): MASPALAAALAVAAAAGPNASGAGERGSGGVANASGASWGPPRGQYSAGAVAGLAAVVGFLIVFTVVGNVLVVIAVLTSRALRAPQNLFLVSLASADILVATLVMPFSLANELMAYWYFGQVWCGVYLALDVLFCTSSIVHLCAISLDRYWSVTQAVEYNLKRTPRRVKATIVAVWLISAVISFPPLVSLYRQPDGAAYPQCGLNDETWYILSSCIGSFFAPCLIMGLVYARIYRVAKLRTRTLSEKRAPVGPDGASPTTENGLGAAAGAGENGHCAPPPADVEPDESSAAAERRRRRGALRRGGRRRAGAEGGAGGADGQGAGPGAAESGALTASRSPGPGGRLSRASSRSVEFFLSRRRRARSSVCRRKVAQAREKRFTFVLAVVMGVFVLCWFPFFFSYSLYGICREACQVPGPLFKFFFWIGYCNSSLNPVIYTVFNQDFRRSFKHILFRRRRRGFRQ

As a reminder, the inhibition is the drop in the measured response relative to a control, in per cent. Regarding `CCOc1ccc(N(CC(=O)NC2CCCCC2)S(=O)(=O)c2c(C)noc2C)cc1`, the cell count in test [1] amounted to 710. In addition, the inhibition was -2.8% (inactive) in test [1], -52.9% (inactive) in test [3], -0.99% (inactive) in test [7] and 17.1% (inactive) in test [8]. Besides, the inhibition of aggregation in test [2] was 33.7% (inactive). Besides, the nuclei count in test [2] turned out to be 117%; in test [3] it was 112%. Also, the fluorescence slope in test [4] was -0.616 (inactive). Further, the NADPH fluorescence slope in test [5] was -2.8e-05 (inactive). Moreover, in test [6], the slope is 0.00737 (inactive).

In the case of `CCOc1ccccc1C1NC(=O)NC(C)=C1C(=O)OC1CCCC1C` (centres undefined), the cell count in test [1] is 686. The inhibition was 2.9% (inactive) in test [1], 13.9% (inactive) in test [3], 16.6% (inactive) in test [7] and 22.2% (inactive) in test [8]. In addition, the inhibition of aggregation in test [2] is -3.3% (inactive). For the same compound, the values for the nuclei count in test [2] and in test [3] were 103% and 99.1%, respectively. In addition, the fluorescence slope in test [4] was -0.488 (inactive). In addition, in test [5], the NADPH fluorescence slope is -5e-05 (inactive). In addition, the slope in test [6] is 0.00539 (inactive).

Turning to `CC(C)(C)n1nnnc1CN1CCN(C2CCCC2)CC1`, the cell count in test [1] was 798. The inhibition in test [1] is -8.1% (inactive); in test [3], -52.3% (inactive); in test [7], -0.428% (inactive); in test [8], 21.3% (inactive). For the same compound, in test [2], the inhibition of aggregation is 9.7% (inactive). The nuclei count in test [2] turned out to be 136%; in test [3], 107%. Moreover, the fluorescence slope in test [4] is -0.472 (inactive). For the same compound, the NADPH fluorescence slope in test [5] is -4.3e-05 (inactive). In test [6], the slope is 0.00587 (inactive).

In the case of `COc1ccc(S(=O)(=O)N(CC(=O)N2CCN(c3ccccc3OC)CC2)c2ccccc2)cc1`, in test [1], the cell count came to 291. The inhibition in test [1] is 5.2% (inactive); in test [3] it was 20% (inactive); in test [7], 8.76% (inactive); in test [8] it was 13.4% (inactive). Moreover, in test [2], the inhibition of aggregation was -12.6% (inactive). Besides, the nuclei count in test [2] was determined as 104%; in test [3] it was 111%. For the same compound, the fluorescence slope in test [4] was -0.474 (inactive). For the same compound, in test [5], the NADPH fluorescence slope is -4.9e-05 (inactive). In test [6], the slope is 0.00648 (inactive).

Regarding `Cc1sc2ncn3ncnc3c2c1C`, the cell count in test [1] was 546. Further, the inhibition in test [1] is -10% (inactive); in test [3] it was 25.3% (inactive); in test [7] it was -16.9% (inactive); in test [8] it was -56.2% (inactive). Also, in test [2], the inhibition of aggregation is -1.7% (inactive). In addition, the nuclei count turned out to be 41.8% in test [2] and 102% in test [3]. Also, in test [4], the fluorescence slope is -0.617 (inactive). The NADPH fluorescence slope in test [5] was -3.8e-05 (inactive). In addition, the slope in test [6] was 0.00315 (inactive).

On to `O=C(CSc1nc2c(c(=O)n1-c1ccc(F)cc1)SCC2)NCC1CCCO1` (centres undefined), for which the cell count in test [1] amounted to 256. Also, the inhibition in test [1] is 9.8% (inactive); in test [3] it was -8.7% (inactive); in test [7] it was 17.7% (inactive); in test [8], 19.7% (inactive). Besides, the inhibition of aggregation in test [2] is 16.7% (inactive). For the same compound, the nuclei count is 94.5% in test [2] and 78.2% in test [3]. In addition, the fluorescence slope in test [4] was -0.462 (inactive). In addition, in test [5], the NADPH fluorescence slope is -5.5e-05 (inactive). Besides, in test [6], the slope was 0.00463 (inactive).

For `O=C(NCc1cccnc1)C1c2ccccc2C(=O)N1Cc1ccco1` (centres undefined), the cell count in test [1] was determined as 408. Moreover, the inhibition in test [1] was 4.7% (inactive); in test [3], 50.4% (inactive); in test [7], 5.3% (inactive); in test [8] it was 11% (inactive). For the same compound, the inhibition of aggregation in test [2] is 7% (inactive). The nuclei count in test [2] stood at 115%; in test [3] it was 113%. Also, in test [4], the fluorescence slope was -0.595 (inactive). In test [5], the NADPH fluorescence slope is -1.9e-05 (inactive). Also, the slope in test [6] was 0.00603 (inactive).

With `Cc1ccc(N=C2NC(=O)CS2)c(C)c1`, in test [1], the cell count turned out to be 607. Further, the inhibition in test [1] was 7.4% (inactive); in test [3] it was 59.4% (active); in test [7], 2.6% (inactive); in test [8], 21.7% (inactive). Also, in test [2], the inhibition of aggregation was 22.3% (inactive). In addition, the nuclei count in test [2] is 95.2%; in test [3], 76.3%. Besides, in test [4], the fluorescence slope was -0.47 (inactive). The NADPH fluorescence slope in test [5] was -2.8e-05 (inactive). Besides, in test [6], the slope is 0.00603 (inactive).

Regarding `CCOC(=O)Cc1nnc(NC(=O)c2ncn[nH]2)s1`, the cell count in test [1] amounted to 343. Moreover, the inhibition was 0.2% (inactive) in test [1], -5.5% (inactive) in test [3], -0.284% (inactive) in test [7] and 5.11% (inactive) in test [8]. Also, the inhibition of aggregation in test [2] is -4.6% (inactive). Also, the values for the nuclei count in test [2] and in test [3] were 99.8% and 119%, respectively. Moreover, the fluorescence slope in test [4] was -0.438 (inactive). Further, the NADPH fluorescence slope in test [5] is -5.2e-05 (inactive). Moreover, in test [6], the slope was 0.00725 (inactive).

Take `O=C(COc1ccc(S(=O)(=O)NC2CCCCC2)cc1Cl)NCC1CCCO1` (centres undefined): the cell count in test [1] was determined as 310. The inhibition in test [1] is -13.4% (inactive); in test [3] it was -111% (inactive); in test [7], 3.07% (inactive); in test [8], 9.97% (inactive). Moreover, the inhibition of aggregation in test [2] is -14.2% (inactive). The values for the nuclei count in test [2] and in test [3] were 124% and 95.6%, respectively. Besides, in test [4], the fluorescence slope is -0.415 (inactive). Also, the NADPH fluorescence slope in test [5] was -1.9e-05 (inactive). For the same compound, the slope in test [6] was 0.00646 (inactive).

Turning to `O=C(O)C1C2CCC(O2)C1C(=O)NCCC1=CCCCC1` (centres undefined), in test [1], the cell count was 465. The inhibition in test [1] is 10.4% (inactive); in test [3] it was -112% (inactive); in test [7] it was 1.86% (inactive); in test [8], 13.6% (inactive). Besides, in test [2], the inhibition of aggregation is -18.3% (inactive). Further, the nuclei count came to 105% in test [2] and 117% in test [3]. In test [4], the fluorescence slope was -0.331 (inactive). Further, the NADPH fluorescence slope in test [5] was -5.8e-05 (inactive). For the same compound, in test [6], the slope was 0.0055 (inactive).

Consider `CC1(C)CC(=O)C=C(Nc2ccc(OCC(F)(F)C(F)F)cc2)C1`, for which, in test [1], the cell count was found to be 362. The inhibition in test [1] was -0.3% (inactive); in test [3] it was -43% (inactive); in test [7], -8.49% (inactive); in test [8], -18.3% (inactive). For the same compound, the inhibition of aggregation in test [2] is -25.2% (inactive). Besides, the nuclei count came to 110% in test [2] and 116% in test [3]. Further, in test [4], the fluorescence slope is -0.324 (inactive). For the same compound, the NADPH fluorescence slope in test [5] is -1.5e-05 (inactive). For the same compound, the slope in test [6] is 0.00531 (inactive).

On to `Cc1nn(C)cc1NC(=O)CCSc1nc(-c2ccco2)cc(C(F)(F)F)n1`, for which, in test [1], the cell count came to 452. The inhibition was -13.9% (inactive) in test [1], 35.1% (inactive) in test [3], -8.54% (inactive) in test [7] and -43.3% (inactive) in test [8]. For the same compound, the inhibition of aggregation in test [2] is -12.3% (inactive). Besides, the nuclei count in test [2] came out at 107%; in test [3], 106%. Further, the fluorescence slope in test [4] is -0.615 (inactive). Besides, in test [5], the NADPH fluorescence slope is -1.6e-06 (inactive). The slope in test [6] was 0.00399 (inactive).

For `COc1ccc(NC(=O)c2cc(C(C)C)on2)c(OC)c1`, the cell count in test [1] turned out to be 568. For the same compound, the inhibition was -11.1% (inactive) in test [1], 7.6% (inactive) in test [3], -35.5% (inactive) in test [7] and -63.9% (inactive) in test [8]. Further, in test [2], the inhibition of aggregation was 33.2% (inactive). Besides, the values for the nuclei count in test [2] and in test [3] were 100% and 107%, respectively. For the same compound, the fluorescence slope in test [4] is -0.576 (inactive). The NADPH fluorescence slope in test [5] is -1.2e-05 (inactive). Further, in test [6], the slope was 0.00755 (inactive).
